# Tested on: WHIM30 (cells of a triple-negative basal-like breast cancer xenograft)
# Assay: cell viability of combination (% of vehicle); higher = less cytotoxic
# Settings: 1 µM; 72 h; partner dose: 10 nM
# Description: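 PDX cells were treated for 72 h with each drug at 1 µM plus carfilzomib (10 nM; 100 nM for WHIM2). Luciferase viability is expressed as percent of vehicle.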
row,Structure (SMILES),cell viability of combination
1,Cl.Clc1ccccc1CN1CCc2sccc2C1 [Ticlopidine HCl] + CC(C)C[C@H](NC(=O)[C@H](CCc1ccccc1)NC(=O)CN1CCOCC1)C(=O)N[C@@H](Cc1ccccc1)C(=O)N[C@@H](CC(C)C)C(=O)[C@@]1(C)CO1 [Carfilzomib],16
2,CC(C)COc1ccc(CNC(=O)N(Cc2ccc(F)cc2)C2CCN(C)CC2)cc1 [Pimavanserin] + CC(C)C[C@H](NC(=O)[C@H](CCc1ccccc1)NC(=O)CN1CCOCC1)C(=O)N[C@@H](Cc1ccccc1)C(=O)N[C@@H](CC(C)C)C(=O)[C@@]1(C)CO1 [Carfilzomib],15.8
3,C=CC(=O)Nc1cc(Nc2nccc(-c3cn(C)c4ccccc34)n2)c(OC)cc1N(C)CCN(C)C + CC(C)C[C@H](NC(=O)[C@H](CCc1ccccc1)NC(=O)CN1CCOCC1)C(=O)N[C@@H](Cc1ccccc1)C(=O)N[C@@H](CC(C)C)C(=O)[C@@]1(C)CO1 [Carfilzomib],17.5
4,COc1ncc(-c2ccc3nccc(-c4ccnnc4)c3c2)cc1NS(=O)(=O)c1ccc(F)cc1F + CC(C)C[C@H](NC(=O)[C@H](CCc1ccccc1)NC(=O)CN1CCOCC1)C(=O)N[C@@H](Cc1ccccc1)C(=O)N[C@@H](CC(C)C)C(=O)[C@@]1(C)CO1 [Carfilzomib],8.27
5,Nc1ccc2cc3ccc([NH3+])cc3nc2c1.Nc1ccc2cc3ccc([NH3+])cc3nc2c1.O=S(=O)([O-])[O-] [Proflavine Hemisulfate] + CC(C)C[C@H](NC(=O)[C@H](CCc1ccccc1)NC(=O)CN1CCOCC1)C(=O)N[C@@H](Cc1ccccc1)C(=O)N[C@@H](CC(C)C)C(=O)[C@@]1(C)CO1 [Carfilzomib],11.2
6,Cc1cc(Nc2ncc(Cl)c(Nc3ccccc3S(=O)(=O)C(C)C)n2)c(OC(C)C)cc1C1CCNCC1 + CC(C)C[C@H](NC(=O)[C@H](CCc1ccccc1)NC(=O)CN1CCOCC1)C(=O)N[C@@H](Cc1ccccc1)C(=O)N[C@@H](CC(C)C)C(=O)[C@@]1(C)CO1 [Carfilzomib],7.66
7,Clc1ccc(COC(Cn2ccnc2)c2ccc(Cl)cc2Cl)c(Cl)c1.O=[N+]([O-])O (stereo not given) [Miconazole Nitrate] + CC(C)C[C@H](NC(=O)[C@H](CCc1ccccc1)NC(=O)CN1CCOCC1)C(=O)N[C@@H](Cc1ccccc1)C(=O)N[C@@H](CC(C)C)C(=O)[C@@]1(C)CO1 [Carfilzomib],14
8,COc1cccc2c1C(=O)c1c(O)c3c(c(O)c1C2=O)CC(O)(C(=O)CO)CC3OC1CC(N)C(O)C(C)O1 (stereo not given) [Doxorubicin] + CC(C)C[C@H](NC(=O)[C@H](CCc1ccccc1)NC(=O)CN1CCOCC1)C(=O)N[C@@H](Cc1ccccc1)C(=O)N[C@@H](CC(C)C)C(=O)[C@@]1(C)CO1 [Carfilzomib],8.32
9,CCCCc1oc2ccc(NS(C)(=O)=O)cc2c1C(=O)c1ccc(OCCCN(CCCC)CCCC)cc1.Cl [Dronedarone HCl] + CC(C)C[C@H](NC(=O)[C@H](CCc1ccccc1)NC(=O)CN1CCOCC1)C(=O)N[C@@H](Cc1ccccc1)C(=O)N[C@@H](CC(C)C)C(=O)[C@@]1(C)CO1 [Carfilzomib],12.7
10,CN(C(=O)CN(CCO)CC(=O)N(C)C(C)(C)Cc1ccccc1)C(C)(C)Cc1ccccc1 [Oxethazaine] + CC(C)C[C@H](NC(=O)[C@H](CCc1ccccc1)NC(=O)CN1CCOCC1)C(=O)N[C@@H](Cc1ccccc1)C(=O)N[C@@H](CC(C)C)C(=O)[C@@]1(C)CO1 [Carfilzomib],20.8
11,CC[C@@]1(O)C(=O)OCc2c1cc1n(c2=O)Cc2cc3c(CN(C)C)c(O)ccc3nc2-1 [Topotecan] + CC(C)C[C@H](NC(=O)[C@H](CCc1ccccc1)NC(=O)CN1CCOCC1)C(=O)N[C@@H](Cc1ccccc1)C(=O)N[C@@H](CC(C)C)C(=O)[C@@]1(C)CO1 [Carfilzomib],7.16
12,COC(=O)C1=C(C)NC(C)=C(C(=O)OCCN(C)Cc2ccccc2)C1c1cccc([N+](=O)[O-])c1.Cl (stereo not given) [Nicardipine HCl] + CC(C)C[C@H](NC(=O)[C@H](CCc1ccccc1)NC(=O)CN1CCOCC1)C(=O)N[C@@H](Cc1ccccc1)C(=O)N[C@@H](CC(C)C)C(=O)[C@@]1(C)CO1 [Carfilzomib],13.8
13,CCOc1nc2cccc(C(=O)OC(C)OC(=O)OC3CCCCC3)c2n1Cc1ccc(-c2ccccc2-c2nn[nH]n2)cc1 (stereo not given) [Candesartan Cilexetil] + CC(C)C[C@H](NC(=O)[C@H](CCc1ccccc1)NC(=O)CN1CCOCC1)C(=O)N[C@@H](Cc1ccccc1)C(=O)N[C@@H](CC(C)C)C(=O)[C@@]1(C)CO1 [Carfilzomib],18.9
14,O=C(O)c1cc(O)c(O)c(O)c1 [Gallic acid] + CC(C)C[C@H](NC(=O)[C@H](CCc1ccccc1)NC(=O)CN1CCOCC1)C(=O)N[C@@H](Cc1ccccc1)C(=O)N[C@@H](CC(C)C)C(=O)[C@@]1(C)CO1 [Carfilzomib],16.3
15,C#Cc1cccc(Nc2ncnc3cc(OCCOC)c(OCCOC)cc23)c1 [Erlotinib] + CC(C)C[C@H](NC(=O)[C@H](CCc1ccccc1)NC(=O)CN1CCOCC1)C(=O)N[C@@H](Cc1ccccc1)C(=O)N[C@@H](CC(C)C)C(=O)[C@@]1(C)CO1 [Carfilzomib],27.4
16,CC(C)C[C@H](NC(=O)[C@H](Cc1ccccc1)NC(=O)c1cnccn1)B(O)O [Bortezomib] + CC(C)C[C@H](NC(=O)[C@H](CCc1ccccc1)NC(=O)CN1CCOCC1)C(=O)N[C@@H](Cc1ccccc1)C(=O)N[C@@H](CC(C)C)C(=O)[C@@]1(C)CO1 [Carfilzomib],5.02
17,COc1cccc2c1C(=O)c1c(O)c3c(c(O)c1C2=O)C[C@@](O)(C(C)=O)C[C@@H]3O[C@H]1C[C@H](N)[C@H](O)[C@H](C)O1.Cl [Daunorubicin HCl] + CC(C)C[C@H](NC(=O)[C@H](CCc1ccccc1)NC(=O)CN1CCOCC1)C(=O)N[C@@H](Cc1ccccc1)C(=O)N[C@@H](CC(C)C)C(=O)[C@@]1(C)CO1 [Carfilzomib],4.41
18,Cc1c(-c2ccc(O)cc2)n(Cc2ccc(OCCN3CCCCCC3)cc2)c2ccc(O)cc12.Cl [Bazedoxifene HCl] + CC(C)C[C@H](NC(=O)[C@H](CCc1ccccc1)NC(=O)CN1CCOCC1)C(=O)N[C@@H](Cc1ccccc1)C(=O)N[C@@H](CC(C)C)C(=O)[C@@]1(C)CO1 [Carfilzomib],11.3
19,CN1CCN(c2ccc(C(=O)/N=c3\[nH][nH]c4ccc(Cc5cc(F)cc(F)c5)cc34)c(NC3CCOCC3)c2)CC1 [Entrectinib] + CC(C)C[C@H](NC(=O)[C@H](CCc1ccccc1)NC(=O)CN1CCOCC1)C(=O)N[C@@H](Cc1ccccc1)C(=O)N[C@@H](CC(C)C)C(=O)[C@@]1(C)CO1 [Carfilzomib],10.1
20,CO[C@H]1/C=C/O[C@@]2(C)Oc3c(C)c(O)c4c(O)c(c(/C=N/N5CCN(C6CCCC6)CC5)c(O)c4c3C2=O)NC(=O)/C(C)=C\C=C\[C@H](C)[C@H](O)[C@@H](C)[C@@H](O)[C@@H](C)[C@H](OC(C)=O)[C@@H]1C [Rifapentine] + CC(C)C[C@H](NC(=O)[C@H](CCc1ccccc1)NC(=O)CN1CCOCC1)C(=O)N[C@@H](Cc1ccccc1)C(=O)N[C@@H](CC(C)C)C(=O)[C@@]1(C)CO1 [Carfilzomib],21.9
